# This excerpt belongs to a sample that is enriched for hits.
# Casp7 inh = allosteric or competitive inhibitors of human caspase-7. P55210. recombinant caspase-7, Ac-DEVD-AFC fluorescence rate. Potency, µM (titrated, usually from 57.5 µM), for the others: top-dose activity change, negative = inhibition, usual class: inhibitors. actives 0.02% (n = 75,000); active means well fitted inhibition curve with a large enough effect in the main read-out, with a control signal flat, not every such curve was filed as active; inconclusive means small, poorly fitted or top-dose-only effect, or a change in a side signal; further: % of control where 0% means no effect
# Target sequence (P55210 24-198 limits assumed): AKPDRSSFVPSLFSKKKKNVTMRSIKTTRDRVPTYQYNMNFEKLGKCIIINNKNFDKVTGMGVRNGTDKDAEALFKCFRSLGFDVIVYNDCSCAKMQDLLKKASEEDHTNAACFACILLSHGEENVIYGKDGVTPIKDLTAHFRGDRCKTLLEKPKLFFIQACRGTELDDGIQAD
# Target sequence (P55210 207-303 limits assumed): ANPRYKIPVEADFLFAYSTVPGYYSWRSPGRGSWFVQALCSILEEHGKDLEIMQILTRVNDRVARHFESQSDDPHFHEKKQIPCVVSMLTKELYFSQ
# ALOX15B inhib = inhibitors of human 15-lipoxygenase 2 (ALOX15B). O15296. purified 15hLO-2, xylenol orange hydroperoxide absorbance. Potency, µM (titrated, usually from 57.1 µM), without a hit: at the top dose activity change, negative = inhibition, usual class: inhibitors. actives 0.56% (n = 110,000). AID 881; further: on the % scale 0 is the no-effect control and ±100 the full control effect; nearly all actives have a fitted effect of over 60% in size
#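 Enzyme 50 nM, AA 45 uM, 25 mM Hepes pH 7.5 + 0.01% Triton X-100; cpd preinc 15 min RT, rxn 90 min RT; stop/detect with 200 uM XO + 300 uM Fe(II) in 50 mM H2SO4, 30 min; A573/A405.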
# ALOX15 inhib = 15-hLO (ALOX15) enzyme inhibition. P16050. purified 15hLO-1, xylenol orange hydroperoxide absorbance. Potency, µM (highest dose often 57.1 µM), for the others: at the top dose activity change, negative = inhibition, usual class: inhibitors. actives 1.4% (n = 74,000). AID 887; further: on the % scale 0 is the no-effect control and ±100 the full control effect; nearly all actives have a fitted effect of over 55% in size
#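 Purified human 15hLO-1 (40 nM) in 25 mM Hepes pH 7.5, 0.01% Triton X-100, preincubated 15 min RT with compound, then 50 uM arachidonic acid for 6 min. Hydroperoxide read by ferrous/xylenol orange, 30 min; 573/405 nm absorbance ratio gave progress.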
# Caspase-1 inhib = blocks human caspase-1 allosterically or competitively. P29466. Caspase-1 enzyme, Ac-WEHD-AFC fluorogenic rate. Potency, µM (titrated, usually from 57.5 µM), for inactives: top-dose activity change, negative = inhibition, actives largely listed as inhibitors. actives 0.03% (n = 75,000). AID 900;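 further: plate controls were vehicle for no effect and no substrate for full effect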
# Target sequence (P29466 120-297 limits assumed): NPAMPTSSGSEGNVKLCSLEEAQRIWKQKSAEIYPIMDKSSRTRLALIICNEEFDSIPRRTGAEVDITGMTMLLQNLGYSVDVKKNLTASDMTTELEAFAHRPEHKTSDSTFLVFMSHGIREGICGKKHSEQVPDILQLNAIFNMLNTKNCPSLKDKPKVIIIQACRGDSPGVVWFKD
# Target sequence (P29466 317-404 limits assumed): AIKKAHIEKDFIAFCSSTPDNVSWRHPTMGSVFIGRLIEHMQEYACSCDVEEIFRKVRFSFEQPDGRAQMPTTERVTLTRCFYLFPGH
# USP2a inhib = blocks human ubiquitin-specific protease USP2a. O75604. USP2a enzymatic assay, qHTS inhibition. Potency, µM (titrated, usually from 38.3 µM), inactives show at the top dose activity change, negative = inhibition, actives largely listed as inhibitors. actives 0.1% (n = 60,000). AID 927; further: nearly all actives have a fitted effect of over 60% in size
#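 20 nM USP2 core + cpd, 30 min RT; add 20 nM Ub-PLA2/20 uM NBD C6-HPC; read Ex460/Em535 at 0 h and 2.5 h. Normalized to NEM; qHTS curve fit/classification.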
# The depositor's hits bear a star; ? = inconclusive; nt = no result given; [ ] = dose if it differs, or a comment. Unless noted, the call rests on the fitted dose curve; in most records, active means well fitted curve in the direction sought with a large enough effect; inconclusive means small, poorly fitted or top-dose-only effect, or another doubt; inactive means no such curve, though single readings can be large; an effect the other way counts as inactive or inconclusive. Potency means the concentration at half of the fitted maximal effect.
SMILES,Casp7 inh,ALOX15B inhib,ALOX15 inhib,Caspase-1 inhib,USP2a inhib
COc1ccc(O)c(-c2c(-c3ccc(Cl)cc3)n[nH]c2C)c1,-4%,-15%,25µM*,-1%,13%
O=C1S/C(=C\c2ccc(N3CCOCC3)o2)C(=O)N1Cc1ccc(F)cc1,nt,5µM*,nt,nt,nt
CO[C@@H]1COC(=O)[C@H](C)NC(=O)[C@@H](C)COC(=O)[C@H](C)NC(=O)C/C=C\[C@H]1C,-2%[11.5 µM],nt,5%[11.4 µM],-1%[11.5 µM],nt
Cc1ccc(O)c(N=Nc2ccccc2)n1,1%,?,13µM*,3%,-1%
O=C(Nc1ccc(Cl)cc1)c1cccs1,nt,1%,nt,nt,nt
CCc1cc(C(C)=O)c(O)cc1OCCCCCC(C)(C)c1nn[nH]n1,-8%,4%,20µM*,-4%,nt
O=C1C=CC(=O)C2=C1C1c3ccccc3C2c2ccccc21,0%,2µM*,0.79µM*,-1%,nt
C[N+]1(CCCC[N+]2(C)CCCCCCC2)CCCCCCC1,-2%[11.5 µM],-2%[11.4 µM],7%[11.4 µM],1%[11.5 µM],nt
Nc1c(NCCCN2CCOCC2)c2ccccc2oc1=O,-1%,0%,?,-5%,3%
O=C1C=C[C@@H](O)[C@@H]2[C@H]3C(=O)N(c4ccc(F)cc4F)C(=O)[C@@H]3CC[C@@H]12,0%[11.5 µM],nt,-2%[11.4 µM],1%[11.5 µM],nt
COc1ccc(OC)c(NC(=O)Nc2ccccc2C)c1,-3%,9%,3%,-5%,2%
COCc1cc(C)nc(SCC(=O)c2ccc(O)c(O)c2)c1C#N,-1%,-4%[11.4 µM],3.2µM*,-1%,0%
CCOc1cccc(C(=O)c2ccc(O)c(O)c2O)c1,-13%,?,13µM*,-2%,4%
CC(Oc1ccc(Cl)cc1Cl)C(=O)NC1=NN(c2ccccc2)C(=O)C1 (stereo not drawn),nt,7.9µM*,nt,nt,nt
Cc1ccc(NC(=O)c2ccc(Cl)c(N3C(=O)C=CC3=O)c2)cc1,nt,0.32µM*,nt,nt,nt
CSCSC1=C(C#N)C(c2ccc(Cl)cc2)C(C(C)=O)=C(C)N1 (stereo not drawn),-11%,?,?,-14%,-8%
Nc1ncnc2nc(-c3ccc(N4CCOCC4)nc3)cc(-c3cccc(Br)c3)c12,?,46%,10µM*,nt,nt
Oc1ccc(N2CCN(c3ncnc4sc5c(c34)CCC5)CC2)cc1,nt,?,3.2µM*,-3%,28%
COc1cc(/C=N/n2c(C)nnc2C)cc(OC)c1OC,nt,3%,nt,nt,nt
CCC(=O)[C@@]1(C)[C@H](C)C[C@@H]2[C@@H]3CCC4=CC(=O)C=C[C@@]4(C)[C@H]3[C@H](O)C[C@]21C,0%[25.7 µM],4%[25.6 µM],6%[25.6 µM],2%[25.7 µM],30%[17.1 µM]
CCOC(=O)CNC(=O)c1ccc2[nH]c3c(c2c1)CCCC3,-19%,-5%,-7%,-12%,3%
CN(C)c1ccc(N=c2sc3ccccc3n2C)cc1,nt,7.9µM*,nt,nt,nt
c1ccc(-c2n[nH]c3c2oc2ccccc23)cc1,nt,23%[0.0915 µM],nt,nt,nt
COc1ccc2[nH]cc(CCNc3ncncc3-c3ccccc3Cl)c2c1,-6%,13%,-26%,-4%,135%
O=C(c1ccccc1)c1ccc2n1CC[C@H]2C(=O)O,0%[25.7 µM],-7%[25.6 µM],12%[25.6 µM],2%[25.7 µM],-11%[17.1 µM]
SMILES,Casp7 inh,ALOX15B inhib,ALOX15 inhib,Caspase-1 inhib,USP2a inhib
COCCN1C(=O)c2ccccc2C(C(=O)NCCCN2CCCC2=O)C1c1c[nH]c2ccccc12 (stereo not drawn),0%,nt,25µM*,-1%,2%
N#CC1=C(SCC(=O)c2ccc(Br)cc2)NC2=C(C(=O)CCC2)C1c1ccco1 (stereo not drawn),nt,-10%,nt,nt,nt
CCCN1C(=O)c2cc(C(=O)O)ccc2C1O (stereo not drawn),0%,-9%,20µM*,-9%,nt
O=C1CCCC2=C1C(c1ccco1)Nc1ccc(C(=O)c3ccccc3)cc1N2 (stereo not drawn),-24%,-9%,2.5µM*,-15%,7%
CC[C@H](C)[C@@H]1O[C@]2(CC[C@@H]1C)C[C@H]1C[C@H](CC=C(C)[C@@H](O[C@H]3C[C@H](OC)[C@H](O[C@H]4C[C@H](OC)[C@H](O)[C@H](C)O4)[C@H](C)O3)[C@@H](C)C=CC=C3CO[C@@H]4[C@@H](O)C(C)=C[C@H](C(=O)O1)[C@@]34O)O2,-6%,-8%,-11%,-3%,22%
CC(=O)C1=C(C)NC(SCC(=O)c2ccccc2)=C(C#N)C1c1ccco1 (stereo not drawn),?,-22%,?,nt,nt
Cc1ccccc1/C=C\C1=NCCN1,2%,-7%,-10%,4%,-9%
Cn1c(=Nc2ccccc2)sc2ccccc21,nt,14%,nt,nt,nt
O=C1C2C3CCCC3=C3CCCC3C2C(=O)N1c1ccc(F)cc1 (stereo not drawn),-17%,5%,3.2µM*,?,nt
COc1ccc2ccccc2c1C1CC(=O)N2CN(Cc3ccco3)CSC2=C1C#N (stereo not drawn),-13%,13µM*,?,-5%,nt
NC(Cc1cc(I)c(Oc2cc(I)c(O)c(I)c2)c(I)c1)C(=O)O (stereo not drawn),-1%,-2%,13µM*,2%,?
Cc1c(C(C)(C)C)c(C=S)n2ccccc12,nt,16µM*,nt,nt,nt
CCCCCCNC(=O)Nc1ccc(S(=O)(=O)Nc2ccc(CCNC[C@H](O)COc3ccc(O)cc3)cc2)cc1,-4%,-5%,7.9µM*,0%,nt
CCOC(=O)c1c(C)nc2c3ccccc3ccn12,0%,-1%,16µM*,1%,11%
Cc1nn(-c2ccc(F)cc2F)c2c1-c1nc(N3CCCC3)ncc1CC2,-23%,4%,25µM*,-5%,9%
Cc1ccc(NC(=O)CSC2=C(C#N)C(c3ccc4c(c3)OCO4)C3=C(CCCC3=O)N2)c(C)c1 (stereo not drawn),-7%,-20%,3.2µM*,-8%,30%
COc1ccc(Oc2ncc3nc(CCc4ccccc4)c(=O)n(C4CC4)c3n2)cc1,-5%,-1%,-11%,-7%,35%
CC(=O)NCCNc1nc(-c2ccccc2C)nc2ccccc12,-1%,-13%,12%,0%,15%
CN(C)CCCO[C@H]1[C@H]([C@H](O)CO)O[C@H]2OC(C)(C)O[C@@H]21,0%,-5%,9%,0%,-4%
NC(Cc1c[nH]c2ccccc12)C(=O)O (stereo not drawn),-2%,10%,7.9µM*,-1%,-11%
COc1ccc(OC)c(NC(=O)NC2(C(F)(F)F)Oc3ccccc3O2)c1,1%,10µM*,-14%,0%,2%
Cc1cccnc1NC(=S)NC(=O)c1cccs1,nt,-11%,nt,nt,nt
Cc1ccc(-c2cc(C(=O)NC3=NCCS3)c3cc(Br)ccc3n2)o1,-7%,?,13µM*,-4%,19%
